Pf growth 96h – P. falciparum growth inhibition at 96 hour, primary screen for plastid delayed-death inhibitors; P. falciparum luciferase reporter growth, 96 h; Potency, µM (doses to about 28.7 µM), inactives show top-dose activity change, negative = inhibition, actives largely listed as inhibitors; 320,000 tested, 6.9% active; AID 504834; also: % is scaled to controls: 0 for no effect and ±100 for the full control effect
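Erythrocytes infected with luciferase-expressing P. falciparum were dispensed at 2% hematocrit and 0.05% parasitemia (final), then incubated with compounds 96 hours at 37 C in 5% CO2. Luminescence after detection reagent addition reported growth.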
Pf growth 48h – inhibits P. falciparum growth in the first generation, 48 h | AID 504832 | Potency, µM (series often up to 28.7 µM), for the others: top-dose activity change, negative = inhibition, most hits filed as inhibitors | 310,000 tested, 5.9% active | P. falciparum luciferase growth in erythrocytes, 48 h; also: % is scaled to controls: 0 for no effect and ±100 for the full control effect
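In quantitative HTS format, infected erythrocytes bearing luciferase-reporter parasites were treated for a single generation at 37 C. Luminescence after adding detection reagent served as the growth measure.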
SARS PLpro yeast – blocks SARS-CoV papain-like protease in a yeast assay | AID 485353 | 330,000 tested, 0.19% active | S. cerevisiae expressing SARS-CoV PLpro, growth rescue | Potency, µM (series often up to 32.9 µM), inactives show top-dose activity, positive = growth rescue, usual class: activators; calls by dose curve; also: 0% is about no effect; nearly all actives have a fitted effect of over 55% in size
HCV inhibitor – blocks hepatitis C virus. Huh7.5.1 HCVcc-Cre infection, luciferase reporter, 44 h. Potency, µM (series often up to 41.8 µM), for inactives: at the top dose activity change, negative = inhibition, usual class: inhibitors. 340,000 tested, 3.4% active. AID 651820; also: % is scaled to controls: 0 for no effect and ±100 for the full control effect
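Cells (1,000/well) were plated 4 h before compound, then infected with HCVcc-Cre virus (~0.5 moi). After 44 h further culture, infection was read as luciferase luminescence following a 15 min substrate incubation at room temperature.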
NS1 inh – influenza NS1 inhibition. 270,000 tested, 0.4% active. Potency, µM (series often up to 46.1 µM), inactives show at the highest dose activity, positive = more growth. AID 2326; calls by dose curve; also: actives are rising curves; nearly all actives have a fitted effect of over 50% in size
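OD600 was taken as the measure of yeast growth restored by compound in an NS1-expressing S. cerevisiae strain. Cells had been washed out of glucose medium and diluted 1:100 into galactose -URA medium, pH 6.0.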
AMA1-RON2 inh – inhibitors of Plasmodium falciparum AMA1-RON2 interaction | 360,000 tested, 0.2% active | Potency, µM (doses to about 58.2 µM), inactives show top-dose activity change, negative = inhibition, actives largely listed as inhibitors | AlphaScreen AMA1-biotinylated RON2 peptide binding | AID 720542;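 also: 0% = vehicle wells and -100% = peptide control; nearly all actives have a fitted effect of over 45% in size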
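AMA1 (3D7) with his tag at 25 nM final met compounds first, then biotinylated RON2 peptide at 25 nM; detection used donor plus acceptor beads, 10 µg/mL apiece, read by AlphaScreen after 30 min at room temperature.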
* = called active by the depositor. A selection: hits, their analogues and other compounds. The true share with any hit is near 12%. Unless noted, calls follow the shape of the dose curve; as a rule, active = well fitted curve in the direction sought with a large enough effect; inconclusive = small, poorly fitted or top-dose-only effect, or another doubt; inactive = no such curve, though single readings can be large; an effect the other way counts as inactive or inconclusive. Potency is read from the fitted curve at half-maximal effect.

Results for Fc1ccc(N2CCN(Cc3cn[nH]c3-c3ccccc3)CC2)cc1 ?
Pf growth 96h: 1%; Pf growth 48h: inconclusive; SARS PLpro yeast: 0%; HCV inhibitor: -5%; NS1 inh: 3%; AMA1-RON2 inh: -17%

How did Cc1ccc(N(CC(=O)NC2CCCC2)C(=O)c2ccc(C)s2)cc1 do in these assays?
Pf growth 96h: -4%; Pf growth 48h: -20%; SARS PLpro yeast: 0%; HCV inhibitor: 11µM*; NS1 inh: -6%; AMA1-RON2 inh: 0%

Results for O=C(O)CC(NNC(=O)c1ccccc1)C(=O)Nc1cccc([N+](=O)[O-])c1 (configuration not stated) ?
Pf growth 96h: 13%; Pf growth 48h: 15%; SARS PLpro yeast: 2%; HCV inhibitor: 15%; NS1 inh: 3%; AMA1-RON2 inh: 90%

How did O=C1c2oc3ccccc3c(=O)c2C(c2ccc(O)cc2)N1c1nccs1 (configuration not stated) do in these assays?
Pf growth 96h: 21%; Pf growth 48h: 1%; SARS PLpro yeast: 1%; HCV inhibitor: 9%; AMA1-RON2 inh: 0%

What do the screens show for `COc1ccc(NS(=O)(=O)c2cc(NC(=O)[C@@H](NC(=O)c3ccccc3)C(C)C)ccc2C)cc1`?
Pf growth 96h: 9.3µM*; Pf growth 48h: 9.3µM*; SARS PLpro yeast: 10%; HCV inhibitor: inconclusive; NS1 inh: inconclusive; AMA1-RON2 inh: -1%

What do the screens show for `COc1ccccc1CN(C)C(=O)c1cccc(S(=O)(=O)N2CCCc3ccccc32)c1`?
Pf growth 96h: 9.3µM*; Pf growth 48h: 7.4µM*; SARS PLpro yeast: -3%; HCV inhibitor: 10µM*; AMA1-RON2 inh: -16%

Results for COCCNC(=S)N1CCN(c2cccc(C(F)(F)F)c2)CC1 ?
Pf growth 96h: inconclusive; Pf growth 48h: -4%; SARS PLpro yeast: -2%; HCV inhibitor: 0%; AMA1-RON2 inh: 3%

What do the screens show for `CCCCN1C(=O)C(CC(=O)NC2CC2)CC(C(=O)N2CCOCC2)=C1C` (configuration not stated)?
AMA1-RON2 inh: -8%

How did C=CCc1cccc(/C=N/NC(=O)CCC(=O)Nc2ccc(F)cc2)c1O do in these assays?
Pf growth 96h: inconclusive; Pf growth 48h: -2%; SARS PLpro yeast: 22%; HCV inhibitor: inconclusive; NS1 inh: 17%; AMA1-RON2 inh: 26%

How did CC(C)(C)NC(=O)CSc1nnc(-c2ccncc2)n1Cc1ccccc1 do in these assays?
Pf growth 96h: 29%; Pf growth 48h: -11%; SARS PLpro yeast: 3%; HCV inhibitor: 12%; NS1 inh: inconclusive; AMA1-RON2 inh: 16%

Results for COc1cc(NS(=O)(=O)c2ccc(OC)c(C)c2C)c(OC)cc1Cl ?
Pf growth 48h: inconclusive; SARS PLpro yeast: -19%; HCV inhibitor: 10µM*; NS1 inh: -1%; AMA1-RON2 inh: 0%

How did O=C(COc1ccc(F)cc1)c1ccc2c(c1)CCCC2 do in these assays?
HCV inhibitor: -16%; AMA1-RON2 inh: 81%

Results for COc1ccccc1-c1nnc(SCC(=O)NCc2cccs2)n1N ?
Pf growth 96h: -6%; Pf growth 48h: 28%; SARS PLpro yeast: 4%; HCV inhibitor: 15%; AMA1-RON2 inh: -1%

How did COc1ccc(OC)c(NC(=O)C2CCCN2C(=O)OCc2ccccc2)c1 (configuration not stated) do in these assays?
Pf growth 96h: 15%; Pf growth 48h: 13µM*; SARS PLpro yeast: 3%; HCV inhibitor: inconclusive; NS1 inh: -22%; AMA1-RON2 inh: -9%

Results for O=C(Nc1nc2n(n1)C(c1ccc(Cl)cc1)CC(c1ccc(Cl)cc1)N2)c1ccco1 (configuration not stated) ?
Pf growth 96h: inconclusive; Pf growth 48h: 10µM*; SARS PLpro yeast: 3%; HCV inhibitor: -15%; NS1 inh: inconclusive; AMA1-RON2 inh: -8%

Results for S=c1[nH]nc(Cc2ccc(Cl)cc2)o1 ?
Pf growth 96h: 34%; Pf growth 48h: 112%; SARS PLpro yeast: -5%; HCV inhibitor: 21%; NS1 inh: -50%; AMA1-RON2 inh: -5%

Results for Cn1[nH]c(C(F)(F)F)cc1=O ?
Pf growth 96h: inconclusive; Pf growth 48h: inconclusive; SARS PLpro yeast: -2%; HCV inhibitor: 7%; AMA1-RON2 inh: 2%

What do the screens show for `CCOc1ccc(NC(=S)c2ccncc2)cc1`?
Pf growth 96h: 9.3µM*; Pf growth 48h: 33%; SARS PLpro yeast: -31%; HCV inhibitor: inconclusive; NS1 inh: -6%; AMA1-RON2 inh: 1%

How did COc1cccc(NC(=O)N(Cc2cc3cc(C)cc(C)c3[nH]c2=O)CC2COCCO2)c1 (configuration not stated) do in these assays?
Pf growth 96h: 61%; Pf growth 48h: 9.3µM*; SARS PLpro yeast: 8%; HCV inhibitor: inconclusive; NS1 inh: -5%; AMA1-RON2 inh: -2%

What do the screens show for `CCn1cc(CNC(=O)c2ccc(Cl)c([N+](=O)[O-])c2)c(C)n1`?
Pf growth 96h: 15µM*; Pf growth 48h: -26%; SARS PLpro yeast: inconclusive; HCV inhibitor: 11%; NS1 inh: 3%; AMA1-RON2 inh: 3%

How did COC(=O)C1=CN(CC2CCCO2)C=C(C(=O)OC)C1c1ccsc1 (configuration not stated) do in these assays?
Pf growth 48h: inconclusive; SARS PLpro yeast: 8%; HCV inhibitor: 8%; NS1 inh: 6%; AMA1-RON2 inh: 26%

What do the screens show for `CCCC(C)c1nnc(NC(=O)C2CC(=O)N(CCc3ccc(F)cc3)C2)s1` (configuration not stated)?
Pf growth 96h: 2%; Pf growth 48h: 5%; SARS PLpro yeast: 0%; HCV inhibitor: 18%; NS1 inh: 29%; AMA1-RON2 inh: -8%

Results for O=C(Nc1cccc(/C=C/c2nc3ccccc3c(=O)[nH]2)c1)c1ccccc1Cl ?
Pf growth 96h: 3%; Pf growth 48h: 4%; SARS PLpro yeast: -2%; HCV inhibitor: 5µM*; NS1 inh: -1%; AMA1-RON2 inh: -1%

Results for CCc1cccc(NC(=O)CCNS(=O)(=O)c2cc(Br)cnc2N)c1 ?
Pf growth 96h: 40%; Pf growth 48h: 13µM*; SARS PLpro yeast: 30%; HCV inhibitor: -1%; NS1 inh: -3%; AMA1-RON2 inh: -12%

How did Cc1ccc(O)c(C(=O)c2cnc3c(c2)c(C)nn3C)c1 do in these assays?
Pf growth 96h: 8.3µM*; Pf growth 48h: inconclusive; SARS PLpro yeast: -6%; HCV inhibitor: -17%; NS1 inh: -8%; AMA1-RON2 inh: -7%

What do the screens show for `CCOC1=C2[C@@H](CN(S(=O)(=O)c3ccc(C)cc3)[C@H]2c2cccc3ccccc23)[C@H]2C(=O)N(C3CCCCC3)C(=O)[C@H]2C1`?
AMA1-RON2 inh: -6%

What do the screens show for `CC(C)NS(=O)(=O)c1ccc(OCC(=O)N2CCN(c3ccccc3)CC2)cc1`?
Pf growth 96h: inconclusive; Pf growth 48h: -8%; SARS PLpro yeast: 1%; HCV inhibitor: -2%; NS1 inh: -7%; AMA1-RON2 inh: -3%

Source: PubChem (National Center for Advancing Translational Sciences (NCATS))
